# Test results from PubChem BioAssay (EPA / NIEHS).
# Records with an inconclusive call do not appear. Active and inactive are the calls of the source. Rule for the calls, unless noted: active = hit-call score of the fitted dose curve at least 0.9, where 1 is the maximum; inactive = score below 0.9.
# How the values were obtained:
# [1] = CCTE_Shafer_MEA_dev_active_electrodes_number: CCTE's Neural Network Formation Assay for Number of Active Electrodes, Shafer Lab (AID 2284040; active = hit-call score of the fitted dose curve at least 0.9, where 1 is the maximum;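 note: potency for loss of active electrodes versus DMSO so lower counts are hits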)
# In short: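 Primary rat cortical neurons on 16-electrode MEA wells, exposed from day 0 through day 12 with compound renewed at DIV 5 and 9 feeds. Active electrodes (mean firing ≥5 spikes/min) counted at DIV 5, 7, 9, 12; trapezoidal AUC across days, loss-of-signal versus DMSO.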
# [2] = CCTE_Shafer_MEA_dev_burst_rate: CCTE's Neural Network Formation Assay for Burst Rate, Shafer Lab (AID 2284042)
# In short: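 Primary rat cortical neurons on PEI-coated 48-well MEA plates (laminin added with cells at plating) (16 electrodes/well), exposed from plating to day 12, dosing renewed at DIV 5 and 9. Burst rate averaged over active electrodes, recorded DIV 5, 7, 9, 12, summarized as AUC; loss versus DMSO.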
# [3] = CCTE_Shafer_MEA_dev_bursting_electrodes_number: CCTE's Neural Network Formation Assay for Number of Bursting Electrodes, Shafer Lab (AID 2284043; active = hit-call score of the fitted dose curve at least 0.9, where 1 is the maximum;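 note: potency is for loss of bursting electrodes relative to DMSO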)
# In short: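 Primary rat cortical neurons plated on 16-electrode MEA wells, exposed from day 0 with compound renewed at DIV 5 and 9. Electrodes bursting ≥1 burst per 2 min counted on days 5, 7, 9 and 12; trapezoidal AUC across days, fitted for loss versus DMSO.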
# [4] = CCTE_Shafer_MEA_dev_per_burst_interspike_interval: CCTE's Neural Network Formation Assay for Burst Interspike Interval, Shafer Lab (AID 2284044);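 note: mean spike spacing inside bursts as AUC over recordings on days 5 7 9 12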;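 for AC50: potency for a decrease of within-burst interspike interval below DMSO level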
# In short: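 Mean interspike interval within single-electrode bursts, averaged over bursting electrodes, from rat cortical cultures on MEA plates recorded on days 5, 7, 9 and 12. Continuous compound exposure from plating; trapezoidal AUC fitted downward relative to DMSO.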
# [5] = CCTE_Shafer_MEA_dev_burst_duration_mean: CCTE's Neural Network Formation Assay for Mean Burst Duration, Shafer Lab (AID 2284045)
# In short: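 Primary rat cortical neurons on 48-well 16-electrode MEA plates, exposed from day 0 with renewal at DIV 5 and 9; spontaneous activity recorded on days 5, 7, 9, 12. Well-mean burst duration across bursting electrodes, collapsed as trapezoidal AUC; DMSO baseline.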
# [6] = CCTE_Shafer_MEA_dev_interburst_interval_mean: CCTE's Neural Network Formation Assay for Mean Interburst Interval, Shafer Lab (AID 2284046);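 note: well-mean interburst interval of bursting electrodes as AUC over four recording days; curve fitted for decrease in interburst interval relative to DMSO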
# In short: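 Recordings on days 5, 7, 9 and 12 give well-mean interburst interval across actively bursting electrodes, summarized as area under the curve. Cultures: rat cortical neurons, continuous exposure from day 0, compound renewed at feeds; decrease analyzed versus DMSO.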
# [7] = CCTE_Shafer_MEA_dev_inter_network_spike_interval_mean: CCTE's Neural Network Formation Assay for Mean Inter-network Spike Interval, Shafer Lab (AID 2284047);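 for AC50: potency for a decrease in mean inter-network spike interval below DMSO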
# In short: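 Primary rat cortical neurons on 16-electrode MEA wells, exposed from plating day 0 through DIV 12, compound renewed at DIV 5 and 9 media changes. Mean interval between network-spike peaks recorded DIV 5, 7, 9, 12; collapsed as trapezoidal AUC, fitted downward versus DMSO.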
# [8] = CCTE_Shafer_MEA_dev_network_spike_number: CCTE's Neural Network Formation Assay for Number of Network Spikes, Shafer Lab (AID 2284048)
# In short: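 Primary rat cortical neurons on PEI/laminin 48-well MEA plates, dosed from plating day 0 for 12 days, renewed at DIV 5 and 9. Network spike counts recorded DIV 5, 7, 9, 12, collapsed as trapezoidal AUC; DMSO baseline.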
# [9] = CCTE_Shafer_MEA_dev_network_spike_peak: CCTE's Neural Network Formation Assay for Mean Number of Electrodes in Network Spike, Shafer Lab (AID 2284049);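 note: fitted for loss of signal meaning fewer electrodes in network spikes than DMSO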
# In short: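 Network-spike peak electrode count from recordings on days 5, 7, 9 and 12 was combined as trapezoidal area under the curve. Rat cortical cultures were treated continuously from plating, with compound renewed at each feed (DIV 5, 9); fits versus DMSO.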
# [10] = tested on: DIO2 (gene 1734); test: CCTE_GLTED_hDIO2: CCTE's human Deiodinase 2 (DIO2) Inhibition Assay, Great Lakes Toxicology and Ecology Division (GLTED) Lab (AID 2284050; active = hit-call score of the fitted dose curve at least 0.9, where 1 is the maximum)
# In short: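 hDIO2 enzyme + test chem, 3 h → free iodide from substrate; step 2: Sandell-Kolthoff (Ce IV reduction by As, iodide-catalysed), spectrophotometric read. Triplicate plates; DMSO = baseline.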
# [11] = CCTE_Shafer_MEA_dev_spike_duration_mean: CCTE's Neural Network Formation Assay for Mean Spike Duration, Shafer Lab (AID 2284051);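 note: mean network spike duration pooled as area under curve over DIV 5 to 12 recordings; potency for a decrease in mean network spike duration versus DMSO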
# In short: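 Primary rat cortical neurons on 16-electrode MEA wells (PEI-coated, laminin in plating drop), exposed from plating through DIV 12 with compound renewed at DIV 5 and 9. Mean network-spike duration recorded DIV 5, 7, 9, 12; trapezoidal AUC across days, DMSO baseline.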
# [12] = CCTE_Shafer_MEA_dev_network_spike_duration_std: CCTE's Neural Network Formation Assay for Standard Deviation of Network Spike Duration, Shafer Lab (AID 2284052);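 note: area under curve of spike duration SD across recording days 5 to 12; hits are decreases in network spike duration SD versus DMSO vehicle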
# In short: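 Primary rat cortical neurons on PEI-coated 16-electrode MEA wells, exposed from plating day 0 through day 12 with compound renewed at DIV 5 and 9. Network spike duration SD recorded on days 5, 7, 9, 12, collapsed as trapezoidal AUC; loss-of-signal fit versus DMSO.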
# [13] = CCTE_Shafer_MEA_dev_per_network_spike_spike_number_mean: CCTE's Neural Network Formation Assay for Mean Number of Spikes in a Network Spike, Shafer Lab (AID 2284053);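 for AC50: fitted as decrease in spikes per network spike relative to DMSO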
# In short: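 Primary rat cortical neurons on 48-well, 16-electrode MEA plates were exposed from plating to DIV 12, with dosing renewed on DIV 5 and 9. Spikes per network spike (0.05 s peak window) were recorded on DIV 5, 7, 9 and 12 and collapsed as trapezoidal AUC versus DMSO.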
# [14] = CCTE_Shafer_MEA_dev_per_network_spike_spike_percent: CCTE's Neural Network Formation Assay for Percent of Spikes in a Network Spike, Shafer Lab (AID 2284054)
# In short: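 Rat primary cortical neurons were grown on 48-well MEA plates (16 electrodes/well), exposed from plating day 0 through day 12, with treatment renewed on DIV 5 and 9. Percent of spikes within 0.05 s network-spike peaks was measured, summarised as AUC across days 5, 7, 9, 12.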
# [15] = tested on: DIO3 (gene 1735); test: CCTE_GLTED_hDIO3: CCTE's human Deiodinase 3 (DIO3) Inhibition Assay, Great Lakes Toxicology and Ecology Division (GLTED) Lab (AID 2284055; active = hit-call score of the fitted dose curve at least 0.9, where 1 is the maximum;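 note: potency is for inhibition seen as loss of released iodide signal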)
# In short: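 Absorbance from the Sandell-Kolthoff reaction reports iodide released by human DIO3 during a 3-hour incubation with chemical. Inhibition scored as signal loss against DMSO controls.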
# [16] = CCTE_Shafer_MEA_dev_LDH: CCTE's Lactate Dehydrogenase Assay for Cytotoxicity in the Neural Network Formation Assay, Shafer Lab (AID 2284068; active = hit-call score of the fitted dose curve at least 0.9, where 1 is the maximum;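 note: exposure for twelve days from plating with re-dosing on DIV 5 and 9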)
# In short: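 Primary rat cortical neurons were plated on PEI/laminin MEA plates and exposed from day 0 for twelve days, with compound renewed at DIV 5 and 9. Cytotoxicity was determined by spectrophotometric LDH assay relative to DMSO.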
# [17] = CCTE_Deisenroth_AIME_384WELL_CTox_Inactive: Cytotoxicity Assessment (CTOX) in CCTE's 384-well Estrogen Receptor Transactivation Assay without AIME metabolic competence (metabolism negative), Deisenroth Lab (AID 2284039; active = hit-call score of the fitted dose curve at least 0.9, where 1 is the maximum;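 note: cell viability via live-cell protease substrate cleaved to fluorescent probe; cells exposed 24 h to medium preincubated 2 h with alginate-water beads without S9; loss of fluorescence signal means loss of viability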)
# In short: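 VM7Luc4E2 cells, metabolism-negative arm: test chemicals (0.002–200 uM, 10 points) pre-incubated 2 h with alginate-water microspheres, then medium transferred to cells for 24 h. Viability read as protease-substrate cleavage to fluorescent probe; loss-of-signal, bidirectional fitting.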
# [18] = CCTE_Deisenroth_AIME_384WELL_CTox_Active: Cytotoxicity Assessment (CTOX) in CCTE's 384-well Estrogen Receptor Transactivation Assay with AIME metabolic competence (metabolism positive), Deisenroth Lab (AID 2284037; active = hit-call score of the fitted dose curve at least 0.9, where 1 is the maximum;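 note: chemicals first conditioned 2 h by alginate-bound induced rat liver S9 before cells; activity means signal loss indicating cell death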)
# In short: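 Chemicals pre-incubated 2 hours with alginate-immobilised phenobarbital/beta-naphthoflavone-induced male Sprague Dawley rat liver S9, then conditioned medium applied 24 hour to VM7Luc4E2 cells. Viability by fluorogenic protease substrate; 10-point series 0.002 - 200 uM.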
structure (smiles),measurement,setting,value
CC[C@H](C)C(=O)O[C@H]1C[C@@H](C)C=C2C=C[C@H](C)[C@H](CC[C@@H]3C[C@@H](O)CC(=O)O3)[C@H]21,AC50,[1],1.76 µM (active)
same,outcome,[2],inactive
same,AC50,[3],1.91 µM (active)
same,AC50,[4],2.9 µM (active)
same,outcome,[5],inactive
same,AC50,[6],2.9 µM (active)
same,AC50,[7],1.98 µM (active)
same,outcome,[8],inactive
same,AC50,[9],1.56 µM (active)
same,AC50,[10],82.5 µM (active)
same,AC50,[11],2.55 µM (active)
same,outcome,[12],inactive
same,AC50,[13],2.22 µM (active)
same,AC50,[14],1.77 µM (active)
same,AC50,[15],100 µM (active)
same,AC50,[16],0.956 µM (active)
Nc1cccc(N)c1,outcome,[17],inactive
CCC(C)(C)C(=O)O[C@H]1C[C@@H](C)C=C2C=C[C@H](C)[C@H](CC[C@@H]3C[C@@H](O)CC(=O)O3)[C@H]21,AC50,[1],0.801 µM (active)
same,outcome,[2],inactive
same,AC50,[3],1.06 µM (active)
same,outcome,[4],inactive
same,outcome,[5],inactive
same,AC50,[6],0.887 µM (active)
same,AC50,[7],0.506 µM (active)
same,outcome,[8],inactive
same,AC50,[9],0.688 µM (active)
same,AC50,[10],64.5 µM (active)
same,AC50,[11],1.03 µM (active)
same,outcome,[12],inactive
same,AC50,[13],1.1 µM (active)
same,AC50,[14],0.844 µM (active)
same,AC50,[15],97.8 µM (active)
same,AC50,[16],0.368 µM (active)
O=C(OC[C@H]1O[C@@H](OC(=O)c2cc(O)c(O)c(OC(=O)c3cc(O)c(O)c(O)c3)c2)[C@H](OC(=O)c2cc(O)c(O)c(OC(=O)c3cc(O)c(O)c(O)c3)c2)[C@@H](OC(=O)c2cc(O)c(O)c(OC(=O)c3cc(O)c(O)c(O)c3)c2)[C@@H]1OC(=O)c1cc(O)c(O)c(OC(=O)c2cc(O)c(O)c(O)c2)c1)c1cc(O)c(O)c(OC(=O)c2cc(O)c(O)c(O)c2)c1,AC50,[10],22.4 µM (active)
same,AC50,[15],14.8 µM (active)
CNCc1ccc(NC(=O)c2c[nH]c3c2C(=O)CCC3)cc1,outcome,[18],inactive
same,outcome,[17],inactive
same,AC50,[1],1.98 µM (active)
same,outcome,[2],inactive
same,AC50,[3],1.98 µM (active)
same,outcome,[4],inactive
same,outcome,[5],inactive
same,outcome,[6],inactive
same,outcome,[7],inactive
same,outcome,[8],inactive
same,AC50,[9],2.03 µM (active)
same,AC50,[11],0.666 µM (active)
same,outcome,[12],inactive
same,AC50,[13],2.49 µM (active)
same,outcome,[14],inactive
same,AC50,[16],0.865 µM (active)
COc1ccc(-n2nc(C(F)F)cc2-c2ccc(S(C)=O)cc2)cc1 (stereo not given),AC50,[1],10 µM (active)
same,outcome,[2],inactive
same,AC50,[3],10 µM (active)
same,outcome,[4],inactive
same,outcome,[5],inactive
same,outcome,[6],inactive
same,outcome,[7],inactive
same,outcome,[8],inactive
same,AC50,[9],1.98 µM (active)
same,AC50,[11],1.98 µM (active)
same,outcome,[12],inactive
same,outcome,[13],inactive
same,outcome,[14],inactive
same,AC50,[16],0.603 µM (active)
